The values that follow come from PubChem BioAssay (Tox21).

Each structure is given as a SMILES string. Where “and” joins values, the source holds several entries; their conditions need not be identical. Equal values may be shown once. Results filed as inconclusive are left out. Calls of active or inactive are those of the source. Unless noted, the call rests on the fitted dose curve; in most records, active means well fitted curve in the direction sought with a large enough effect in the repeat runs; inconclusive means weak or mixed curves; inactive means no such curve, though single readings can be large; an effect the other way counts as inactive or inconclusive.

A short description of assay [1]: qHTS assay to identify small molecule antagonists of the estrogen receptor alpha (ER-alpha) signaling pathway using the BG1 cell line in the presence of 0.1 nM 17-beta-estradiol - cell viability counter screen (AID 1259241). Further: nearly all actives have a fitted effect of over 40% in size. The gist of the method:
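Viability in VM7Luc4E2 cells after 22 hr compound exposure under 0.1 nM 17beta-estradiol stimulation, by CellTiter-Fluor.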
(Quantitative high-throughput screening tests each substance at several concentrations.)

Assay [2] is described as follows: qHTS assay to identify small molecule antagonists of the androgen receptor (AR) signaling pathway using the MDA cell line in the presence of 0.5 nM R1881 - cell viability counter screen (AID 1259242). Further: nearly all actives have a fitted effect of over 45% in size. Put shortly: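 qHTS format. MDA-kb2 (MMTV-luc, AR/GR responsive) + cpd + 0.5 nM R1881 final, 16 hr 37C/0% CO2 → CellTiter-Fluor 30 min → fluorescence intensity.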

For assay [3], the target named is Androgen receptor (Homo sapiens) (UniProt P10275). Kind of assay: qHTS assay to identify small molecule antagonists of the androgen receptor (AR) signaling pathway using the MDA cell line in the presence of 0.5 nM R1881 (AID 1259243). Further: nearly all actives have a fitted effect of over 50% in size. Further: potency means the concentration at half of the fitted maximal effect. Put shortly: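 Antagonist mode quantitative HTS in MDA-kb2 MMTV-luciferase cells, agonist R1881 at 0.5 nM final, 16 hr exposure at 37C and 0% CO2, luminescent detection.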

Assay [4] in a line: qHTS assay to identify small molecule HDAC inhibitors (AID 1259364).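 Further: wild-type HCT-116 cells with endogenous class I/II HDAC activity; top concentration of the series differs between compounds; nearly all actives have a fitted effect of over 45% in size.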 The gist of the method: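 Quantitative high-throughput format: overnight-seeded HCT-116 cells got compounds for 2 hr at 37C; HDAC-Glo I/II reagent added, 30 min RT, luminescence measured.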
Assay [5] in a line: qHTS assay to identify small molecule HDAC inhibitors - cell viability counter screen (AID 1259365). Further: series mostly up to about 92 µM; nearly all actives have a fitted effect of over 50% in size. Put shortly:
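Cytotoxicity was gauged in wild-type HCT-116 cells after a brief 2hr treatment with DMSO-dissolved compounds at 37C and 5% CO2, using CellTiter-Glo luminescence developed for 30min at room temperature.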

Assay [6] can be described thus: qHTS assay to identify small molecule agonists of the sonic hedgehog signaling (Shh) pathway - cell viability counter screen (AID 1259366). Further: nearly all actives have a fitted effect of over 50% in size. Put shortly:
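Stable Gli1-Luc NIH/3T3 clone, 2,000 cells/well. Compound exposure 24hr at 37C. Read-out: CellTiter-Fluor fluorescence.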

The nature of assay [7]: qHTS assay to identify small molecule antagonists of the sonic hedgehog signaling (Shh) pathway - cell viability counter screen (AID 1259367). Further: nearly all actives have a fitted effect of over 55% in size. Further: potency means the concentration at half of the fitted maximal effect. Put shortly:
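Cytotoxicity was assessed in parallel with Shh reporter activity by measuring live-cell protease fluorescence (CellTiter-Fluor) in NIH/3T3 cells stably carrying Gli1-Luc, treated with compound under conditioned medium stimulation for 23 hr plus 1 hr reagent incubation.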

Assay [8] can be described thus: qHTS assay to identify small molecule agonists of the sonic hedgehog signaling (Shh) pathway (AID 1259368; calls by dose curve;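 further: NIH/3T3-derived 3T3Gli1-Luc cells carrying a stable Gli1-driven firefly luciferase reporter; series mostly up to about 92 µM; nearly all actives have a fitted effect of over 15% in size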). Put shortly:
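Quantitative high-throughput format using a Gli1-driven firefly luciferase reporter line derived from NIH/3T3 cells. After a 24 hr compound treatment at 37 C and 5% CO2, luminescence reported Gli1 response element activity.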

Assay [9] can be described thus: qHTS assay to identify small molecule antagonists of the sonic hedgehog signaling (Shh) pathway (AID 1259369; calls by dose curve; further: nearly all actives have a fitted effect of over 45% in size). Put shortly:
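Stable Gli1-Luc reporter NIH/3T3 clone; quantitative HTS in stimulated mode with conditioned medium. Luminescence measured after 24hr compound treatment at 37 C.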

Assay [10] addresses Estrogen receptor beta (Homo sapiens) (UniProt Q92731). Kind of assay: qHTS assay to identify small molecule agonists of the estrogen receptor beta (ER-beta) signaling pathway (AID 1259377; active means well fitted activation curve with a large enough effect in the signal ratio in the repeat runs, not every such curve was filed as active; the % refers to the signal ratio). Put shortly:
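Measured by fluorescence intensity from a B/G FRET beta-lactamase substrate (2 h, room temperature) in ER-beta-UAS-bla HEK293T cells treated with DMSO-dissolved compounds for 16 hr at 37C and 5% CO2.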

Assay [11] in a line: qHTS assay to identify small molecule agonists of the androgen receptor (AR) signaling pathway in the presence of an antagonist - cell viability counter screen (AID 1259379).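 Further: MDA-kb2 human breast cancer cells carrying an MMTV luciferase reporter; series mostly up to about 92 µM; nearly all actives have a fitted effect of over 25% in size.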 The gist of the method:
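Nilutamide-containing (3.0uM final) MDA-kb2 cultures, 3,000 cells/well, were treated with compounds across 15 concentrations. After 16 hr at 37C with no CO2, cell viability was determined by CellTiter-Fluor fluorescence in the luciferase assay wells.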

The target in assay [12] is Androgen receptor (Homo sapiens) (UniProt P10275). Kind of assay: qHTS assay to identify small molecule agonists of the androgen receptor (AR) signaling pathway in the presence of an antagonist (AID 1259381; calls by dose curve; further: nearly all actives have a fitted effect of over 15% in size). Put shortly: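 Reporter-gene luminescence from MDA-kb2 cells exposed 16hr at 37C (0% CO2) to 15-point compound titrations with 3.0uM final nilutamide as AR antagonist.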

Assay [13] can be described thus: qHTS assay to identify small molecule agonists or antagonists of the thyroid stimulating hormone receptor (TSHR) signaling pathway - wild type cell line counter screen (AID 1259384; calls by dose curve). Put shortly: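 Wild-type HEK293 cells were plated 18 h at 37 C/5% CO2, pin-dosed with compound plus Ro20-1724 medium, held 30 min at room temperature, then given cAMP-d2 and anti-cAMP-cryptate; fluorescence was read after 1 h. Fifteen concentrations, triplicate.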

The target of assay [14] is Estrogen receptor (Homo sapiens) (UniProt P03372). Kind of assay: qHTS assay to identify small molecule antagonists of the estrogen receptor alpha (ER-alpha) signaling pathway using the BG1 cell line in the presence of 0.1 nM 17-beta-estradiol (AID 1259244). Further: nearly all actives have a fitted effect of over 50% in size. The gist of the method: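 Reporter is a stably transfected luciferase under four estrogen responsive elements in VM7Luc4E2 cells expressing native full-length ER-alpha; inhibition of 0.1 nM (final) 17beta-estradiol-driven signal over 22 h is read by luminescence.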

A short description of assay [15]: qHTS assay to identify small molecule phospholipidosis (PLD) inducers (AID 1259344; active means well fitted curve in the direction sought with a large enough effect; an effect the other way counts as inactive or inconclusive). The gist of the method:
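Cells (HepG2, 900 per well) attach for 4 h, receive LipidTOX Red and compound together, incubate 24 h at 37 C, are fixed 30 min with paraformaldehyde/Hoechst, then imaged at one site per well.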

Assay [16] in a line: qHTS assay to identify small molecule antagonists of the estrogen receptor beta (ER-beta) signaling pathway - cell viability counter screen (AID 1259382). Further: series mostly up to about 92 µM; nearly all actives have a fitted effect of over 55% in size. The gist of the method:
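Viability is scored by CellTiter-Glo luminescence (30 min, room temperature) in ER-beta-UAS-bla HEK293T wells already read for reporter fluorescence. Compound exposure lasts 16 hr at 37C alongside 1nM 17-beta-estradiol in charcoal-stripped serum medium.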

Assay [17] concerns the target Estrogen receptor (Homo sapiens) (UniProt P03372). Kind of assay: qHTS assay to identify small molecule agonists of the estrogen receptor alpha (ER-alpha) signaling pathway in the presence of an antagonist (AID 1259383; calls by dose curve; further: top concentration of the series differs between compounds; nearly all actives have a fitted effect of over 15% in size). The gist of the method:
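Readout was ERE-driven luciferase luminescence in VM7Luc4E2 cells, which express full-length ER-alpha endogenously. Compounds were tested at 15 concentrations for 22hr alongside 10.0nM ICI-182,780 (final concentration).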

Assay [18] deals with Estrogen receptor beta (Homo sapiens) (UniProt Q92731). Kind of assay: qHTS assay to identify small molecule antagonists of the estrogen receptor beta (ER-beta) signaling pathway (AID 1259378; active means well fitted inhibition curve with a large enough effect in the signal ratio in the repeat runs, not every such curve was filed as active; the % refers to the signal ratio; further: potency means the concentration at half of the fitted maximal effect). Put shortly: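 ER-beta-UAS-bla HEK293T (GripTite) cells in 2% charcoal-stripped FBS medium were preincubated 6 hr at 37C, dosed with compound, then stimulated with 1 nM E2 (final) for 16 hr; beta-lactamase reporter read by B/G FRET fluorescence after 2 hr substrate loading.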

Assay [19] can be described thus: qHTS assay to identify small molecule agonists of the estrogen receptor beta (ER-beta) signaling pathway - cell viability counter screen (AID 1259380). Further: nearly all actives have a fitted effect of over 30% in size. The gist of the method: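 Steps: plate ER-beta-UAS-bla HEK293T cells, rest 6 hr; add compounds in DMSO; incubate 16 hr at 37C, 5% CO2; add FRET substrate 2 hr; add CellTiter-Glo, wait 30 min at room temperature; read luminescence.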

The target of assay [20] is Thyrotropin receptor (Homo sapiens) (UniProt P16473). In words: qHTS assay to identify small molecule antagonists of the thyroid stimulating hormone receptor (TSHR) signaling pathway (AID 1259385; calls by dose curve; further: nearly all actives have a fitted effect of over 20% in size). Put shortly: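 TSHR-HEK293 cells were plated and held 18 h at 37C/5% CO2, then given compound plus Ro20-1724 and stimulated with TSH at 1.5 ng/mL final. After 30 min at room temperature, cAMP was detected with cAMP-d2/anti-cAMP-cryptate (1 h) by fluorescence.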
Thyrotropin receptor (Homo sapiens), sequence (P16473 whole entry, looked up): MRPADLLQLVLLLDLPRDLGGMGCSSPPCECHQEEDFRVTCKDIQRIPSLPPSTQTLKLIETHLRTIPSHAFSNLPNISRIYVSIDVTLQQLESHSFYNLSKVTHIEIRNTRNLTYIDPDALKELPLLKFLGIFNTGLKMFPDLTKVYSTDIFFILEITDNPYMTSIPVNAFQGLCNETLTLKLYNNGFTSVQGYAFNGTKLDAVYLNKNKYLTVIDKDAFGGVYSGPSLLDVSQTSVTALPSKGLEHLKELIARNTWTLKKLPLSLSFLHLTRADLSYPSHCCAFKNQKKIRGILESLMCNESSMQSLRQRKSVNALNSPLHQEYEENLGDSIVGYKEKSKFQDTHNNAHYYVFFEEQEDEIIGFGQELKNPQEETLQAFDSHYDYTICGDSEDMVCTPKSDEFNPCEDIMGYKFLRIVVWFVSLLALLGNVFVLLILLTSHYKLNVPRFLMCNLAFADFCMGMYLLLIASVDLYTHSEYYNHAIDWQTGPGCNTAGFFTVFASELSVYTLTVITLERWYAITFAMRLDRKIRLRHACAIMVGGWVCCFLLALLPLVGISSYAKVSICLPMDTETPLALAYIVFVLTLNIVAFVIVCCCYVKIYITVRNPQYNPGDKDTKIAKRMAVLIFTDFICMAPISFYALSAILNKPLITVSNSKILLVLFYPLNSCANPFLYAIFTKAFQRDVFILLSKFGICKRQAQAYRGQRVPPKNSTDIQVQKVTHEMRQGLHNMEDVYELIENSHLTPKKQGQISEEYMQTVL

Androgen receptor (Homo sapiens), sequence (P10275 whole entry, looked up): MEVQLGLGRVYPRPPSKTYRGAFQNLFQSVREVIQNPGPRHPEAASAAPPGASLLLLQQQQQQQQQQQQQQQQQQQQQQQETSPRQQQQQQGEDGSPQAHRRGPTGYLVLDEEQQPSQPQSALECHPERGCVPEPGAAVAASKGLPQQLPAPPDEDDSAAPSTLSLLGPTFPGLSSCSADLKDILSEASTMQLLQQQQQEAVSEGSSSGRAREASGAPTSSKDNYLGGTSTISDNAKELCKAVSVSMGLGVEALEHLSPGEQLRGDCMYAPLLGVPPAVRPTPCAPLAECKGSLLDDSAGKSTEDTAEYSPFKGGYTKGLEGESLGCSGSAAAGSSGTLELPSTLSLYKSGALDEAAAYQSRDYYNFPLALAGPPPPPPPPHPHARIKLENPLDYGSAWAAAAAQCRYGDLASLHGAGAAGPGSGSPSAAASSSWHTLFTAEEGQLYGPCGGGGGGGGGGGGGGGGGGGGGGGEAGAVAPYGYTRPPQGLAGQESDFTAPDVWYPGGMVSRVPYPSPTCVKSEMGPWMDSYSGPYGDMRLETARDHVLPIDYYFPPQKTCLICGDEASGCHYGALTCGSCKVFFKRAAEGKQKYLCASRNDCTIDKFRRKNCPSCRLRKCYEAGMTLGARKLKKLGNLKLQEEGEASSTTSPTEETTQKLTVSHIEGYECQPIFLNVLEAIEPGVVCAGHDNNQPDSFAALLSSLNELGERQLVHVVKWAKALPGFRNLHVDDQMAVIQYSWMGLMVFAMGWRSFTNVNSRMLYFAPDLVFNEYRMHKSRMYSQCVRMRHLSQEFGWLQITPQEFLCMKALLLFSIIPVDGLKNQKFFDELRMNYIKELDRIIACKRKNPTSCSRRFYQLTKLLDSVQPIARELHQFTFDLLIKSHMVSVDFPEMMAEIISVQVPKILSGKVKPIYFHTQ
Estrogen receptor beta (Homo sapiens), sequence (Q92731 whole entry, looked up): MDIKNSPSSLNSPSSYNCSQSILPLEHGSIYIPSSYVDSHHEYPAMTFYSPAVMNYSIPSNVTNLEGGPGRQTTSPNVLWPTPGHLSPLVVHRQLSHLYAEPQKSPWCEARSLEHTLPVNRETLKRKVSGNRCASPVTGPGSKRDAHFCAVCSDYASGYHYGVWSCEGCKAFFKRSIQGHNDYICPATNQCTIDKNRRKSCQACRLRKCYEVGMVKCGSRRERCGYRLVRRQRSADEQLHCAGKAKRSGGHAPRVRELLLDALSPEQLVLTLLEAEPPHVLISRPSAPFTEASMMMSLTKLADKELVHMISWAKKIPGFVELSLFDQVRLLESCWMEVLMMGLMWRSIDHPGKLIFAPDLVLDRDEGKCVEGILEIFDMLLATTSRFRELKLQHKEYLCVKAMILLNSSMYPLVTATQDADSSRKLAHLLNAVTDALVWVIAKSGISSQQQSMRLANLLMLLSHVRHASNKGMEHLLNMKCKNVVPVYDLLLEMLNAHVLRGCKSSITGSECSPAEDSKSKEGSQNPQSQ
Estrogen receptor (Homo sapiens), sequence (P03372 whole entry, looked up): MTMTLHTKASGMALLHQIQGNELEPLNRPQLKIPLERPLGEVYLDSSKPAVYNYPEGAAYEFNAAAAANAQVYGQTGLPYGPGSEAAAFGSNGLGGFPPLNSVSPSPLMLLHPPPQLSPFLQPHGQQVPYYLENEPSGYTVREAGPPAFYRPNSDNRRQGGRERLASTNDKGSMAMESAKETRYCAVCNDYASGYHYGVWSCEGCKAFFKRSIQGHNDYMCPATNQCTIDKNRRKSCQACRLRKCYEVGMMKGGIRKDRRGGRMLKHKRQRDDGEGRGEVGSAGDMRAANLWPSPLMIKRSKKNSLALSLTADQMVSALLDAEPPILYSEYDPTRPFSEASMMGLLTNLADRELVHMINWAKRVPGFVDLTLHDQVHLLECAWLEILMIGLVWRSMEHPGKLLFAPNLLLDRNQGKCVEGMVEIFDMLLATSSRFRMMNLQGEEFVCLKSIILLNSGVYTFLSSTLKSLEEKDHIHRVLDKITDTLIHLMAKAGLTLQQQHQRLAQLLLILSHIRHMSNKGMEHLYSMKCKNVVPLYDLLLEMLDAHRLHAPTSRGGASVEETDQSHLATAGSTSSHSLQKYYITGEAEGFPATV

In the case of `CC(=O)NNc1ccccc1`, the Potency result in assay [1], in assay [2], in [3], in assay [4], in [5] and in assay [6] was “inactive” each time. For the same compound, the Potency result in assay [7], in assay [8], in assay [9], in assay [10], in assay [11] and in assay [12] was “inactive” each time. The compound was called inactive in [13].

Consider `C[C@H](N)[C@H](O)c1ccc(O)c(O)c1`, for which the Potency result in assay [1], in assay [2], in assay [14], in assay [4], in assay [5] and in [6] was “inactive” each time. Also, the Potency entry in assay [7], in assay [8], in [10], in assay [11], in assay [16] and in [17] was “inactive” throughout. Besides, in assay [15], the call was inactive.

Consider `COCc1cnc(C2=NC(C)(C(C)C)C(=O)N2)c(C(=O)O)c1` (stereo unspecified), for which the Potency entry in [1], in [2], in assay [3], in assay [4], in assay [5] and in assay [6] was “inactive” throughout. Further, the Potency result in assay [7], in assay [8], in [9], in [10], in [18] and in assay [19] was “inactive” each time. In addition, the Potency result in assay [12], in assay [16], in assay [17] and in assay [20] was “inactive” in each case. Also, the compound was classed as inactive in assay [13].

With `O=[N+]([O-])O[C@H]1CO[C@H]2[C@@H]1OC[C@H]2O[N+](=O)[O-]`, the Potency result in [1], in [2], in assay [14], in [4], in assay [5] and in assay [6] was “inactive” throughout. The Potency result in [7], in [8], in assay [9], in assay [10], in [18] and in assay [16] was “inactive” throughout. Also, the Potency result in assay [17] and in assay [20] was “inactive” in each case. Also, the outcome in assay [15] and in assay [13] was inactive.

Regarding `CN1CC[C@]23c4c5ccc(O)c4O[C@H]2[C@@H](O)C=C[C@H]3[C@H]1C5`, the Potency result in [1], in [2], in [3], in assay [4], in [5] and in assay [8] was “inactive” throughout. Further, the Potency result in [11], in [19], in assay [12], in assay [16] and in assay [20] was “inactive” in each case. The compound was classed as inactive in assay [15] and in assay [13].

In the case of `CC(Cl)C(=O)O` (stereo unspecified), the Potency result in assay [1], in [2], in assay [3], in [4], in [5] and in [6] was “inactive” in each case. Further, the Potency entry in assay [7], in assay [8], in assay [9], in assay [11], in assay [19] and in [12] was “inactive” throughout. Further, the Potency entry in [16] and in assay [20] was “inactive” each time. Besides, the compound was classed as inactive in [13].

Regarding `O=C(O)c1ccc(=O)[nH]c1`, the Potency result in assay [1], in [2], in assay [3], in assay [14], in assay [4] and in assay [5] was “inactive” in each case. In addition, the Potency entry in assay [6], in assay [7], in assay [8], in [9], in assay [11] and in assay [19] was “inactive” in each case. Moreover, the Potency result in assay [12], in assay [16], in assay [17] and in assay [20] was “inactive” in each case. The outcome in [13] was inactive.

For the compound `C[N+](C)(C)CC1CO1` (stereo unspecified), the Potency entry in assay [1], in assay [2], in [3], in assay [4], in assay [5] and in assay [6] was “inactive” in each case. Further, the Potency result in [7], in assay [8], in assay [9], in assay [10], in assay [18] and in assay [19] was “inactive” each time. Also, the Potency entry in assay [12], in assay [16], in assay [17] and in assay [20] was “inactive” throughout. Further, in [13], the outcome was inactive.

Turning to `O=P(OCC(Br)CBr)(OCC(Br)CBr)OCC(Br)CBr` (stereo unspecified), the Potency entry in assay [1], in [2], in assay [4], in assay [5], in assay [8] and in [9] was “inactive” each time. The Potency entry in assay [10], in [12], in assay [16], in assay [17] and in [20] was “inactive” throughout. Moreover, the Potency in assay [3] is 31 µM (active) and 51.7 µM (active); in assay [7], 55.2 µM (active); in assay [18], 23.1 µM (active). Further, the call in assay [13] was inactive.
